Several values for one entry are separate records, joined by “and”; a condition that tells them apart may be missing. Equal entries are not always repeated. Unmarked numbers belong to inactive results. Records with an inconclusive call do not appear. Activity calls are given as the source filed them. Unless noted, calls follow the shape of the dose curve; as a rule, active = well fitted curve in the direction sought with a large enough effect in the repeat runs; inconclusive = weak or mixed curves; inactive = no such curve, though single readings can be large; an effect the other way counts as inactive or inconclusive.

Experimental findings from PubChem BioAssay (Tox21) are described below.

Assay [1] in a line: qHTS assay to identify small molecule agonists of the hypoxia (HIF-1) signaling pathway (AID 1224846; active = well fitted activation curve with a large enough effect in the signal ratio in the repeat runs, not every such curve was filed as active; the % refers to the signal ratio). In outline:
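HRE-bla ME-180 beta-lactamase reporter cells in medium with 0.5% dialyzed FBS, pre-incubated 5 h then exposed to compounds 17 h at 37C, 5% CO2; reporter induction read with CCF4-AM FRET substrate.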
(Quantitative high-throughput screening tests each substance at several concentrations.)

The nature of assay [2]: qHTS assay to identify small molecule agonists of H2AX - cell viability counter screen (AID 1224847; calls by dose curve; also: nearly all actives have a fitted effect of over 30% in size; also: potency is read from the fitted curve at half-maximal effect). The procedure, abridged:
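Cells plated first: CHO-K1, 1000 per well in 10% FBS medium, incubated overnight at 37C. Then 15-point compound titration added (final DMSO 0.76%) for 3 hr. Finally CellTiter-Glo added and luminescence read.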

Assay [3] can be described thus: qHTS RealTime-Glo MT Cell Viability Assay in HEK293 cells - 32 hour (AID 1224868). Also: nearly all actives have a fitted effect of over 50% in size. Also: potency is read from the fitted curve at half-maximal effect. In outline:
(§1)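 Viability tracked continuously by luminescence as live cells reduce a prosubstrate for NanoLuc; HEK293 cells preincubated 5 h, compound-treated at 37 C, and read at 0, 8, 16, 24, 32 and 40 h.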

The nature of assay [4]: A CellTox Green Cytotoxicity Assay to monitor cytotoxicity in HEK293 cells - 0 hour (AID 1224869). Also: nearly all actives have a fitted effect of over 50% in size. The procedure, abridged: (§2)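 HEK293 cells, 600/well, were preincubated 5 hours and then exposed to compounds at 37 C for up to 40 hours. A cell-impermeant cyanine dye staining dead-cell DNA was read by fluorescence at 0, 8, 16, 24, 32 and 40 h time points.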
Assay [5] can be described thus: qHTS RealTime-Glo MT Cell Viability Assay in HepG2 cells - 40 hour (AID 1224870). Also: nearly all actives have a fitted effect of over 50% in size. In outline:
(§3)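 Real-time viability: cells seeded at 600 per well together with NanoLuc and cell-permeant prosubstrate, compounds added after 5 h incubation. Luminescence tracked at 0, 8, 16, 24, 32 and 40 h of exposure.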

Assay [6] is described as follows: A CellTox Green Cytotoxicity Assay to monitor cytotoxicity in HEK293 cells - 40 hour (AID 1224871). Also: nearly all actives have a fitted effect of over 45% in size. Also: potency is read from the fitted curve at half-maximal effect. In outline:
as §2

The nature of assay [7]: qHTS RealTime-Glo MT Cell Viability Assay in HEK293 cells - 16 hour (AID 1224872). Also: nearly all actives have a fitted effect of over 50% in size. Also: potency is read from the fitted curve at half-maximal effect. In outline:
as §1

The nature of assay [8]: qHTS RealTime-Glo MT Cell Viability Assay in HepG2 cells - 8 hour (AID 1224873). Also: nearly all actives have a fitted effect of over 55% in size. Also: potency is read from the fitted curve at half-maximal effect. In outline:
as §3

The nature of assay [9]: qHTS RealTime-Glo MT Cell Viability Assay in HEK293 cells - 40 hour (AID 1224874). Also: nearly all actives have a fitted effect of over 50% in size. Also: potency is read from the fitted curve at half-maximal effect. The settings on record: RealTime-Glo luminescence; max response: stronger effect = lower value. In outline:
(§4)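 600 cells/well were plated with the nonlytic NanoLuc/prosubstrate reagent, pre-incubated 5 h, then given 23 nL of compound in DMSO. Incubation at 37 C for 40 h, with luminescence from viable-cell-reduced substrate read repeatedly from 0 h.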

A short description of assay [10]: A CellTox Green Cytotoxicity Assay to monitor cytotoxicity in HEK293 cells - 24 hour (AID 1224875). Also: nearly all actives have a fitted effect of over 45% in size. The procedure, abridged:
as §2

Assay [11] in a line: A CellTox Green Cytotoxicity Assay to monitor cytotoxicity in HepG2 cells - 16 hour (AID 1224876). Also: nearly all actives have a fitted effect of over 45% in size. In outline:
(§5)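 HepG2 cells, 600/well, preincubated 5 h with CellTox Green dye, then exposed to Tox21 compounds in DMSO at 37 C for up to 40 h. Dead-cell DNA fluorescence read at the indicated time point.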

Assay [12] in a line: A CellTox Green Cytotoxicity Assay to monitor cytotoxicity in HepG2 cells - 24 hour (AID 1224878). Also: nearly all actives have a fitted effect of over 45% in size. The procedure, abridged: as §5
Assay [13] can be described thus: qHTS assay to identify small molecule agonists of the estrogen related receptor (ERR) signaling pathway from Tox21 library (AID 1224849; calls by dose curve; also: nearly all actives have a fitted effect of over 15% in size). The settings on record: ERR reporter cell line, ONE-Glo luciferase, 18 h; at 92.4 µM (top of the series) unless noted. In outline:
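ERR reporter cells (NTP line) pre-incubated 6 hours at 37 C, then exposed to compounds for 18 hours at 37 C. ONE-Glo luciferase luminescence was read after 30 minutes at room temperature.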

Assay [14] is described as follows: A CellTox Green Cytotoxicity Assay to monitor cytotoxicity in HepG2 cells - 40 hour (AID 1224879). Also: nearly all actives have a fitted effect of over 40% in size. Also: potency is read from the fitted curve at half-maximal effect. In outline: as §5
The nature of assay [15]: qHTS RealTime-Glo MT Cell Viability Assay in HEK293 cells - 0 hour (AID 1224880). The procedure, abridged:
as §4

A short description of assay [16]: qHTS assay to identify small molecule agonists of H2AX (AID 1224845; active = well fitted activation curve with a large enough effect in the signal ratio in the repeat runs, not every such curve was filed as active; the % refers to the signal ratio). In outline:
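Phospho-H2AX Ser139 measured by HTRF (ex 320 nm; em 665 and 620 nm) after 24 hr antibody incubation. Compounds, 15 concentrations, 0.76% DMSO, were applied to CHO-K1 cells for 3hr at 37C before lysis.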

The nature of assay [17]: qHTS RealTime-Glo MT Cell Viability Assay in HepG2 cells - 24 hour (AID 1224867). Also: nearly all actives have a fitted effect of over 50% in size. In outline: (§6)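 Viability was tracked continuously by NanoLuc luminescence from prosubstrate reduced by living HepG2 cells, at successive time points over 40 h of compound exposure. Cells with reagent were preincubated 5 h at 37 °C before compound addition.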
The nature of assay [18]: qHTS RealTime-Glo MT Cell Viability Assay in HepG2 cells - 32 hour (AID 1224877). Also: nearly all actives have a fitted effect of over 55% in size. The procedure, abridged: as §6
Assay [19] in a line: qHTS assay to identify small molecule antagonists of the estrogen related receptor (ERR) signaling pathway from Tox21 library (AID 1224848). Also: nearly all actives have a fitted effect of over 50% in size. In outline:
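Reading was by luminescence 30 min after ONE-Glo addition. Before that, ERR cells at 2,000 per well had rested 6 h at 37 C/5% CO2 and then received pin-tooled compounds in DMSO for 18 h at 37 C.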
% is scaled to controls: 0 for no effect and ±100 for the full control effect.

For the compound `COc1ccc(Cc2nccc3cc(OC)c(OC)cc23)cc1OC`, the Potency entry in [1], in [2], in assay [4], in assay [5], in assay [6] and in [10] was “inactive” throughout. The Potency entry in assay [11] and in assay [12] was “inactive” throughout. Besides, the Potency was 5.35 µM (active) in assay [3], 4.77 µM (active) in assay [7], 10.7 µM (active) in assay [8] and 5.35 µM (active) in [9].

With `CC(C)N(C(=O)CCl)c1ccccc1`, the activity change, positive = activation in assay [13] was -77.7% and -74.7%. Besides, the Potency entry in assay [4], in assay [6], in assay [10], in assay [11], in [12] and in [15] was “inactive” throughout. In addition, the Potency is 49 µM (active) and 38.9 µM (active) in [9]; 43.6 µM (active) in assay [14].

Regarding `Cc1ccc2cc3c(ccc4ccccc43)c3c2c1CC3`, the Potency entry in [16], in assay [2], in assay [17], in assay [3], in assay [4] and in assay [5] was “inactive” throughout. Moreover, the Potency result in assay [7], in assay [8], in assay [11], in assay [18], in [12] and in assay [15] was “inactive” throughout. Moreover, in assay [9], the max response was 6.91%. Also, the Potency in assay [14] is 6.93 µM (active).

In the case of `[O]=[Cr](=[O])([OH])[O][Cr](=[O])(=[O])[OH]`, the Potency was 90.6 µM (active) in [2]; 4.41 µM (active) and 4.36 µM (active) in assay [3]; 7.83 µM (active) and 21.8 µM (active) in assay [7]; 3.5 µM (active) and 2.18 µM (active) in assay [9]; 9.86 µM (active) and 12.3 µM (active) in assay [14]. For the same compound, the Potency result in [4], in assay [6], in [8], in assay [10], in assay [11] and in assay [15] was “inactive” in each case.

For `O=C(NC(=O)c1c(F)cccc1F)Nc1ccc(Oc2ccc(C(F)(F)F)cc2Cl)cc1F`, the Potency entry in assay [1], in [17], in [4], in [5], in [6] and in assay [8] was “inactive” throughout. Further, the Potency result in [10], in assay [11], in assay [12], in assay [14] and in assay [15] was “inactive” throughout. Besides, the Potency in [3] was 43.6 µM (active); in assay [7] it was 24.5 µM (active); in assay [9] it was 43.6 µM (active).

`c1cc[n+]2c(c1)-c1cccc[n+]1CC2`: the Potency entry in assay [16], in assay [1], in [2], in assay [3], in assay [4] and in [5] was “inactive” throughout. For the same compound, the Potency entry in assay [6], in assay [7], in assay [8], in assay [10], in assay [11] and in assay [18] was “inactive” each time. Also, the Potency entry in [14] and in assay [15] was “inactive” throughout.

For the compound `O=S1(=O)OCC2C(CO1)C1(Cl)C(Cl)=C(Cl)C2(Cl)C1(Cl)Cl` (stereo unspecified), the Potency entry in assay [16], in assay [1], in [2], in assay [4], in assay [5] and in assay [11] was “inactive” each time. For the same compound, the Potency entry in assay [12] and in assay [15] was “inactive” throughout. For the same compound, the Potency is 21.9 µM (active) in assay [3], 49 µM (active) in assay [6], 19.5 µM (active) in assay [7] and 21.9 µM (active) in assay [9].

As for `Brc1cccc(-c2ccccc2)c1`, the Potency entry in assay [1], in [19], in assay [17], in assay [3], in assay [4] and in [5] was “inactive” throughout. Moreover, the Potency result in [7], in [8], in assay [11], in assay [18], in assay [14] and in assay [15] was “inactive” in each case. In addition, in assay [13], the activity change, positive = activation is -0.973%. Further, the Potency in assay [6] was 39.2 µM (active). Further, the max response in assay [9] was -11.2%.
